What is called inhibition is the change of the read-out against control, counted positive when it falls.

Assay [1] concerns the target T1, Ephrin type-B receptor 2 (Homo sapiens) (UniProt P29323).
T1 sequence (whole entry): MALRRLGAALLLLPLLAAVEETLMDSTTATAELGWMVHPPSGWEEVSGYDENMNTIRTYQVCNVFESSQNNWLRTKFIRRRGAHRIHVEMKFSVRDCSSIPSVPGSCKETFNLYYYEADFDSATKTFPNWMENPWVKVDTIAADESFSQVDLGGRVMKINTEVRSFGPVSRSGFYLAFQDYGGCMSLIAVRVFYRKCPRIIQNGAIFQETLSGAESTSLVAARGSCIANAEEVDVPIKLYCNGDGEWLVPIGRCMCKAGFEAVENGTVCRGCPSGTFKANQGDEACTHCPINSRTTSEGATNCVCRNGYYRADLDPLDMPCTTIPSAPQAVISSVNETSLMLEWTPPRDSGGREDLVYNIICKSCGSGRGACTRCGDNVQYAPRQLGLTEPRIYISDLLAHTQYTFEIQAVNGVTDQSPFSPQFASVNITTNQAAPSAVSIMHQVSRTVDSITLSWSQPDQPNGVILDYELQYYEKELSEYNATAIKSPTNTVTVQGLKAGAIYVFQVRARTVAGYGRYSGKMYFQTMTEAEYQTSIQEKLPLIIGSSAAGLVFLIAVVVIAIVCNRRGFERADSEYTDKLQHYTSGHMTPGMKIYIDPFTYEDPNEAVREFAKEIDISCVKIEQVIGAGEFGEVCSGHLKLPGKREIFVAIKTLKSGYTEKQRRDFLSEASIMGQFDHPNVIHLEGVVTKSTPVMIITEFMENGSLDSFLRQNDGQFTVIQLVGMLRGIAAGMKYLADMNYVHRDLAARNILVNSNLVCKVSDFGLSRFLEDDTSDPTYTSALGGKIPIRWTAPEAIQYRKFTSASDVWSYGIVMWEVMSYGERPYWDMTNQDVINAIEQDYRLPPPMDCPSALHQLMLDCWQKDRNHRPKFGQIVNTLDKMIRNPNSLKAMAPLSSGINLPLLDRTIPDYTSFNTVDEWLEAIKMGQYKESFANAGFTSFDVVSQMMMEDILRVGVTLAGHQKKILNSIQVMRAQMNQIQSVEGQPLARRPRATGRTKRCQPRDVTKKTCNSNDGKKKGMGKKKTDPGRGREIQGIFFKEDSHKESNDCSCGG
Particulars: at 1 µM.

Assay [2] concerns the target T2, Ephrin type-B receptor 3 (Homo sapiens) (UniProt P54753).
T2 sequence (whole entry): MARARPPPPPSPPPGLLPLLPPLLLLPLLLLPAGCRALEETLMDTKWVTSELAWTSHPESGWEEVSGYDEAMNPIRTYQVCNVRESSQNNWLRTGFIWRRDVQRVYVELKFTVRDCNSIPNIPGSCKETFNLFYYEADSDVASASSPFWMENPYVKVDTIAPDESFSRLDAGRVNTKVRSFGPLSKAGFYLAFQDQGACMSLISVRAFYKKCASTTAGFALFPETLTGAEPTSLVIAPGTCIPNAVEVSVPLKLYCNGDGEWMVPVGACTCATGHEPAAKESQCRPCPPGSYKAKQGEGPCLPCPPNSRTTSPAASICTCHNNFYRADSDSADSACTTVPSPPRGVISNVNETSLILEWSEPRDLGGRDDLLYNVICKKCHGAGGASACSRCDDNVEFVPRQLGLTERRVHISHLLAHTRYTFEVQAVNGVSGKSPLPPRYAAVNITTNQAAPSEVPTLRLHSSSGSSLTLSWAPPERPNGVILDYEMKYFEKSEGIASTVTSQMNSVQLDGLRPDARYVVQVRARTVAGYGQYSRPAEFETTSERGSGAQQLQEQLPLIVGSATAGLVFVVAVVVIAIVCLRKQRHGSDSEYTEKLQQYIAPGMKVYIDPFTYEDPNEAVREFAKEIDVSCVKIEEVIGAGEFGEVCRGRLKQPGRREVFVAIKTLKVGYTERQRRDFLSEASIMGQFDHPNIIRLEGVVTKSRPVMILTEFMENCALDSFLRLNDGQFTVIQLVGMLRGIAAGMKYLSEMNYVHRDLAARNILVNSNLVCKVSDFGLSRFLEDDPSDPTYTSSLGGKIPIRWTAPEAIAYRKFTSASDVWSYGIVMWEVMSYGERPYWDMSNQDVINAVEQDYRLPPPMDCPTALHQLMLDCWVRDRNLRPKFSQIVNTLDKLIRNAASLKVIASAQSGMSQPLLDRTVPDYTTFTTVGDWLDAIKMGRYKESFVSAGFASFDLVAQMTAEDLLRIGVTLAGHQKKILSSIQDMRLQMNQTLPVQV
As to conditions: at 0.1 µM.

Assay [3] addresses T2, Ephrin type-B receptor 3 (Homo sapiens). As to conditions: at 1 µM.
The target in assay [4] is T3, Ephrin type-B receptor 4 (Homo sapiens) (UniProt P54760).
T3 sequence (whole entry): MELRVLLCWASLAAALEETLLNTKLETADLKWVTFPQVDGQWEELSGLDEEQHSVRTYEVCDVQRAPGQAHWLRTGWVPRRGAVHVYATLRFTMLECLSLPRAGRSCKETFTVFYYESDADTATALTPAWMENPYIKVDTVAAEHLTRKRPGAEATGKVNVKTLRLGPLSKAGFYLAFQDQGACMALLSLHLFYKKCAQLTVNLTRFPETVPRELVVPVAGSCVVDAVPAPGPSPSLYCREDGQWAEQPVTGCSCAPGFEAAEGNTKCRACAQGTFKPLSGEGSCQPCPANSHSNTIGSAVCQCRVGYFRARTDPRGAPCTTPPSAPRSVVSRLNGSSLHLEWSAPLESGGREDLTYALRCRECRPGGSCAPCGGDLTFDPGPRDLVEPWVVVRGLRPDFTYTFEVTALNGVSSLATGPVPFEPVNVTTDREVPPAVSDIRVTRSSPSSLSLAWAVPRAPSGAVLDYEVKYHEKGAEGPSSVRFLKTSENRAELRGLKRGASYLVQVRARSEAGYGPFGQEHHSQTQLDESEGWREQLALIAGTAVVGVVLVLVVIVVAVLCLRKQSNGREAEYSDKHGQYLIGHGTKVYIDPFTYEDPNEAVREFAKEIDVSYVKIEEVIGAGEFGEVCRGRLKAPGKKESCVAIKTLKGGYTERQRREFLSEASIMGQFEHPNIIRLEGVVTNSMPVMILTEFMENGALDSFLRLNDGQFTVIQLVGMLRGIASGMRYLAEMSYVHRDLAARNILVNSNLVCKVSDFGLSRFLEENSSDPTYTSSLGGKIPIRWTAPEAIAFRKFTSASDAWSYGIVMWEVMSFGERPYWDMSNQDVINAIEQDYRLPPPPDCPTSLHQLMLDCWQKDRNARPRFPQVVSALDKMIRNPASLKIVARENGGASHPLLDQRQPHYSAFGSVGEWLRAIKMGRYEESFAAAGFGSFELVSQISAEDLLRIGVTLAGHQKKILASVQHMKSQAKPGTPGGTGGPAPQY
As to conditions: at 0.1 µM.

In assay [5] the target is T3, Ephrin type-B receptor 4 (Homo sapiens). Particulars: at 1 µM.
In assay [6] the target is Receptor tyrosine-protein kinase erbB-2 (Homo sapiens) (UniProt P04626). Particulars: at 0.1 µM.
Sequence of Receptor tyrosine-protein kinase erbB-2 (Homo sapiens) (P04626 whole entry): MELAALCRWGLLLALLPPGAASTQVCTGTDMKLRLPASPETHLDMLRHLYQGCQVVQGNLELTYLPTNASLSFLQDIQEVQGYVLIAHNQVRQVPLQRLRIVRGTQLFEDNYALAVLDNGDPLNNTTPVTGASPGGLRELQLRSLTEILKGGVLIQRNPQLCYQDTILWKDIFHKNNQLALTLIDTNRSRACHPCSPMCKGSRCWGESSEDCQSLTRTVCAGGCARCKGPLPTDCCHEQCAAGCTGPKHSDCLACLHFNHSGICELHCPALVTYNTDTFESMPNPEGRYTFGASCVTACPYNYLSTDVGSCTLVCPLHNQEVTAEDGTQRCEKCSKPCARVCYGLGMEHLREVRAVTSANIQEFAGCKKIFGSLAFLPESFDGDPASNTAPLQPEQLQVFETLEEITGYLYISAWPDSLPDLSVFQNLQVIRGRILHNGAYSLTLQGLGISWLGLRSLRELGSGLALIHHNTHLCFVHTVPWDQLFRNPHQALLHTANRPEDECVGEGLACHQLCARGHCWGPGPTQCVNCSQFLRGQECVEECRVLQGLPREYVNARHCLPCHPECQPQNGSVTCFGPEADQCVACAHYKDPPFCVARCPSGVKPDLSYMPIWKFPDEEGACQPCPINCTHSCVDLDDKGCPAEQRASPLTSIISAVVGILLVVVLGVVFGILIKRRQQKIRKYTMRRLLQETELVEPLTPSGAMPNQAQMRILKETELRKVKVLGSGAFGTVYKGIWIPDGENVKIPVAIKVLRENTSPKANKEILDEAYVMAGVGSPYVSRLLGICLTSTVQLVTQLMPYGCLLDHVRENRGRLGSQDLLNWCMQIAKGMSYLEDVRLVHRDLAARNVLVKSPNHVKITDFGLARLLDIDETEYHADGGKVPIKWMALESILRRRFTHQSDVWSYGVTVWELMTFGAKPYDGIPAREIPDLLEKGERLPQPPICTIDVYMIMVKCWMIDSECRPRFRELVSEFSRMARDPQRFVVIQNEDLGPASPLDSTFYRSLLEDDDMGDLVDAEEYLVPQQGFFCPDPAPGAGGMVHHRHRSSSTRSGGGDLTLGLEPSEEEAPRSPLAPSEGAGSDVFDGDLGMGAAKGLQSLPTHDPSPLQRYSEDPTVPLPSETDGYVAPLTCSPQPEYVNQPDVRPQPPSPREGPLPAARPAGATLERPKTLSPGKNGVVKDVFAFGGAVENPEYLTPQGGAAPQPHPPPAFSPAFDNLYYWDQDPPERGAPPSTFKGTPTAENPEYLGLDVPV
The target is the same in assay [7]. Particulars: at 1 µM.
Assay [8] addresses Receptor tyrosine-protein kinase erbB-4 (Homo sapiens) (UniProt Q15303). Particulars: at 0.1 µM.
Assay [9] shares this target. Particulars: at 1 µM.
Assay [10] concerns the target Tyrosine-protein kinase Fer (Homo sapiens) (UniProt P16591). Particulars: at 0.1 µM.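 Note: reported figures are averaged percent inhibition of FER.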

Sequence of Receptor tyrosine-protein kinase erbB-4 (Homo sapiens) (Q15303 whole entry): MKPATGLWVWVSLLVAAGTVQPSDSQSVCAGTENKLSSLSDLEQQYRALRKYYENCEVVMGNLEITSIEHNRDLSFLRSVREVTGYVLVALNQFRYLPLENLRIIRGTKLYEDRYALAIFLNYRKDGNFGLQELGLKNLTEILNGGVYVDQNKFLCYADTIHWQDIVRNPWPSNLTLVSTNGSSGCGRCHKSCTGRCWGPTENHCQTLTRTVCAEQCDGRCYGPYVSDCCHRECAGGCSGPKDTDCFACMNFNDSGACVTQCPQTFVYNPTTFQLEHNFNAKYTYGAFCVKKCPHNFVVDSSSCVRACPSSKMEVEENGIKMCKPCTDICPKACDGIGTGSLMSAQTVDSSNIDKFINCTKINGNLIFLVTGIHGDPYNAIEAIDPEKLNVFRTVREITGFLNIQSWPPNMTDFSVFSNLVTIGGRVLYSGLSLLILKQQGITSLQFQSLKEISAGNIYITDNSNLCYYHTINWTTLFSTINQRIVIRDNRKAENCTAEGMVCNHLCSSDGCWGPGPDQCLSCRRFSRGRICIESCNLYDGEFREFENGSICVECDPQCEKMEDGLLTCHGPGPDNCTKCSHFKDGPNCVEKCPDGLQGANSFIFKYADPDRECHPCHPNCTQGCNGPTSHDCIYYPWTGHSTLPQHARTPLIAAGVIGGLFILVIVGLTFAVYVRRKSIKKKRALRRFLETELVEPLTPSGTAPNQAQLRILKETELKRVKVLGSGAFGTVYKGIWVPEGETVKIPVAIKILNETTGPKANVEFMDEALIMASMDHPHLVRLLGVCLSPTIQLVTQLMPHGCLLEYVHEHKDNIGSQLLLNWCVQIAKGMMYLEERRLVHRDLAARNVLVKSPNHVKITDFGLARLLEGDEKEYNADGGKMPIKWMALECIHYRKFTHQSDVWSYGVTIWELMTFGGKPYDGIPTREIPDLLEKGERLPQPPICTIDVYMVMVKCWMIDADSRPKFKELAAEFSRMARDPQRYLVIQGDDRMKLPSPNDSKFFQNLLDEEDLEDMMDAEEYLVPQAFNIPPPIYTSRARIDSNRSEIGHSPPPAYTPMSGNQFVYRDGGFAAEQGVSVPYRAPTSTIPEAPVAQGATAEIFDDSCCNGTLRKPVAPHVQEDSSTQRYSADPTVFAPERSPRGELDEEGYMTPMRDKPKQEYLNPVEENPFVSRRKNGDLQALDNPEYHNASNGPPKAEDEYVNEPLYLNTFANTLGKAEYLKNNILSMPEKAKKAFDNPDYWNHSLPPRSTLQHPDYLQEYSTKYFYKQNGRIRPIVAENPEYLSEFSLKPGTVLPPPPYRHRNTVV
Sequence of Tyrosine-protein kinase Fer (Homo sapiens) (P16591 whole entry, looked up): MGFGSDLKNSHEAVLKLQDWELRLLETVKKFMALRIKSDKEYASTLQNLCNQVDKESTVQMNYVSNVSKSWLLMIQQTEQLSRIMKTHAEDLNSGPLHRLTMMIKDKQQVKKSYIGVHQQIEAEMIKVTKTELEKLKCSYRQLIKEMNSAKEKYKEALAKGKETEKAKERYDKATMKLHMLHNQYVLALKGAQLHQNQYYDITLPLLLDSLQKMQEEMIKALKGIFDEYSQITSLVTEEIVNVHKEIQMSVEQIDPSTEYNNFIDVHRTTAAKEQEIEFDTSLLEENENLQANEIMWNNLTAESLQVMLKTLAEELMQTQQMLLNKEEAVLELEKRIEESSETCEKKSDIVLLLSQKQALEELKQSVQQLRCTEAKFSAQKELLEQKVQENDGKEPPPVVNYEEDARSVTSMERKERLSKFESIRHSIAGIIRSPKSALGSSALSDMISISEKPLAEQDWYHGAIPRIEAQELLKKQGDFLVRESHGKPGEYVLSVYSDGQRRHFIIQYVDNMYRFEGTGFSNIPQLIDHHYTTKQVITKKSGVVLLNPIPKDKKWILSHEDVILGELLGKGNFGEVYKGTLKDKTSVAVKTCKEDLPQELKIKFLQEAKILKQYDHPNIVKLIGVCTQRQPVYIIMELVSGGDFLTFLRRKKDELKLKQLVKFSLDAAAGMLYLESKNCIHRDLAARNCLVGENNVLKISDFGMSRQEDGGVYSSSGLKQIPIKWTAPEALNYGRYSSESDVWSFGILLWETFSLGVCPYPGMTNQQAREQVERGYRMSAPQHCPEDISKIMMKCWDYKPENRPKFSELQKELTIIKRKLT

For `NS(=O)(=O)c1ccc(NC=C2C(=O)Nc3ccc4ncsc4c32)cc1`, the inhibition was found to be 26.1% in assay [1]; 5.96% in [2]; 2.98% in assay [3]; 4.95% in [4]; 12.2% in assay [5]; 1.93% in [6]. The inhibition in assay [7] was -0.87%; in assay [8], 17.8%; in assay [9], 11.2%; in assay [10], 5.32%.
`CN(C)C(=O)O[C@@H]1CN[C@@H](C#Cc2cc3ncnc(Nc4ccc(OCc5cccc(F)c5)c(Cl)c4)c3s2)C1`: the inhibition was -1.82% in assay [1]; 2.5% in assay [2]; -1.81% in assay [3]; 1.64% in assay [4]; 3.64% in [5]; -1.37% in assay [6]. In addition, the inhibition in assay [7] came out at 27.1%; in assay [8], 107%; in assay [9] it was 130%; in assay [10], 0.75%.
For the compound `CC(C)c1ccc(Nc2nccc(-c3cnn4ncccc34)n2)cc1`, the inhibition turned out to be 14.4% in assay [1]; 6.52% in assay [2]; 2.55% in assay [3]; 4.64% in assay [4]; 2.76% in assay [5]; 0.95% in [6]. The inhibition in [7] was determined as 3.22%; in assay [8], 8.58%; in assay [9], 11.6%; in assay [10] it was 5.74%.
As for `Oc1cccc(-c2nc(-c3ccccc3)[nH]c2-c2ccncc2)c1`, the inhibition in assay [1] stood at 26.1%; in assay [2] it was 9.06%; in assay [3], 19.3%; in [4], 6.41%; in [5], 9.99%; in assay [6], 4.55%. Moreover, the inhibition was 3.87% in assay [7], 12.6% in assay [8], 19.4% in assay [9] and 3.43% in assay [10].
With `NC(=O)c1cccc(Nc2nccc(Nc3cccc(F)c3)n2)c1`, the inhibition in assay [1] was 18.1%; in assay [2], 2.13%; in assay [3] it was 2.83%; in assay [4], -0.22%; in [5], 5.23%; in [6], 0.04%. In addition, the inhibition was 3.14% in assay [7], 5.37% in assay [8], 13.2% in assay [9] and -2.66% in assay [10].
With `Nc1nccc(C#Cc2cncnc2Nc2ccc(OCc3cccc(F)c3)c(Cl)c2)n1`, the inhibition in assay [1] is 7.89%; in assay [2] it was 5.26%; in assay [3], 4.02%; in assay [4], 1.01%; in assay [5], 2.68%; in assay [6], -1.45%. Further, the inhibition is -8.09% in assay [7], 14.2% in [8], 24.8% in assay [9] and 2.1% in [10].
Take `COC(=O)Nc1nc2cc(Oc3ccc(NC(=O)Nc4cccc(Br)c4)cc3)ccc2[nH]1`: the inhibition in [1] stood at 80.4%; in assay [2], 5.42%; in assay [3], 7.66%; in assay [4], 9.97%; in assay [5], 26%; in assay [6], 3.03%. Besides, the inhibition in assay [7] was determined as 0.8%; in assay [8], 7.14%; in assay [9] it was 11.2%; in assay [10], 2.5%.
On to `CCn1c(-c2nonc2N)nc2ccc(F)cc21`, for which the inhibition in [1] was found to be 12.6%; in assay [2] it was 6.48%; in [3], 4.6%; in assay [4], 1.64%; in [5], 1.12%; in [6], 5.65%. The inhibition in assay [7] turned out to be 14%; in [8] it was 20.6%; in [9], 20.7%; in assay [10], 3.01%.
